According to PubChem BioAssay:
Where “and” joins values, the source holds several entries; their conditions need not be identical. Identical values can stand only once. Calls of active or inactive are those of the source.

Legend:
[1] = tested on: Plasmodium falciparum Sir2 (PF13_0152, Sir2A); assay: Plasmodium falciparum Sir2A binding compounds – biochemical, small-molecule microarray, 635 nm fluorescence, primary screen (AID 1098); details: fluorescence 635 nm, higher = more signal;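 note: score merges spot fluorescence intensity with its signal-to-noise ratio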
[2] = probe aDKK1 binding to arrayed compounds – biochemical, biotinylated probe, 635/667 nm fluorescence, primary screen (AID 1099); details: small-molecule microarray, higher = more signal;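 note: score merges 667nm spot fluorescence with signal to noise across triplicate slides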
[3] = probe aCHRDL2 binding to arrayed compounds – biochemical, biotinylated probe, 635/667 nm fluorescence, primary screen (AID 1100); details: small-molecule microarray, higher = more signal
[4] = change in splice reporter luminescence, either direction, cell-based, HEK293, spliceosome inhibition project, primary screen (AID 1101); details: HEK293 splicing luciferase reporter, 24 h, higher = more signal, called active from +8 up or from −8 down;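 note: HEK293 cells carrying a splicing-competent luciferase reporter gene; test concentration not given here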
[5] = target: Fibroblast growth factor 10 (Homo sapiens) (UniProt O15520); assay: compounds binding fibroblast growth factor 10 – biochemical, small-molecule microarray, 635 nm fluorescence, primary screen (AID 1102); details: FGF10 binding, fluorescence 635 nm, higher = more signal
[6] = tested on: glycogen synthase kinase-3 (GSK3A per assay name; protocol says GSK3B); assay: compounds binding glycogen synthase kinase-3 – biochemical, small-molecule microarray, 635 nm fluorescence, GSK3A, primary screen (AID 1103); details: fluorescence 635 nm, higher = more signal; note: the record names both GSK3A and GSK3B
[7] = target: Epidermal growth factor receptor (Homo sapiens) (UniProt P00533); assay: compounds binding epidermal growth factor receptor – biochemical, small-molecule microarray, 635 nm fluorescence, primary screen (AID 1104); details: EGFR binding, higher = more signal;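 note: score merges 667 nm emission intensity with spot signal to noise over triplicate slides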
[8] = target: Follistatin-related protein 3 (Homo sapiens) (UniProt O95633); assay: compounds binding follistatin-related protein 3 – biochemical, small-molecule microarray, 635 nm fluorescence, primary screen (AID 1105); details: FSTL3 binding, higher = more signal;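 note: score merges emission near 667 nm and signal to noise per printed spot across three slides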
[9] = target: Dickkopf-related protein 1 (Homo sapiens) (UniProt O94907); assay: small molecules binding DKK1 protein – biochemical, small-molecule microarray, 635 nm fluorescence scan, primary screen (AID 1106); details: higher = more signal;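 note: score merges emission near 667 nm with signal to noise over three replicate slides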
[10] = tested on: Inhibin beta A chain (activin A); assay: small molecules binding activin A – biochemical, small-molecule microarray, 635 nm fluorescence scan, primary screen (AID 1107); details: INHBA, higher = more signal;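 note: mouse activin A protein probed at 4.33 µg/mL on printed slides; score merges bound-protein fluorescence near 667 nm with spot signal-to-noise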
[11] = tested on: Human papillomavirus type 1a protein E7 (residues 44-93); assay: small molecules binding HPV E7 44-93 – biochemical, small-molecule microarray, residues 44-93, 635 nm fluorescence, primary screen (AID 1108); details: fluorescence 635 nm, higher = more signal;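 note: E7 fragment applied at 1 µg/mL in TBST for 1 h at 4 C; score combines spot fluorescence with its signal to noise ratio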
[12] = hepatitis C replication reporter changes, two-sided – Huh7 cells, luciferase reporter, HCV replication inhibitor project, primary screen (AID 1109); details: Huh7 HCV replicon luciferase reporter, 48 h; higher = more signal;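 note: huh7 hepatoma cells harbouring a luciferase neomycin HCV replicon reporter; luciferase luminescence as measure of HCV replicon replication; test concentration not given here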
[13] = target: Left-right determination factor 2 (Homo sapiens) (UniProt O00292); assay: small molecules binding LEFTY2 protein – biochemical, small-molecule microarray, 635 nm fluorescence scan, primary screen (AID 1110); details: higher = more signal
[14] = target: Calmodulin-1 (Homo sapiens) (UniProt P0DP23); assay: small molecules binding calmodulin-1 with EGTA – biochemical, small-molecule microarray, Cy5-labelled CALM1, profiling panel (AID 1111); details: Cy5-CALM1 binding fluorescence, higher = more signal;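 note: labelled calmodulin applied in Tris saline Tween buffer holding calcium plus EGTA and DTT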
[15] = target: Calmodulin-1 (Homo sapiens) (UniProt P0DP23); assay: small molecules binding Ca-loaded calmodulin-1 – biochemical, small-molecule microarray, Cy5-labelled CALM1, plus calcium, artefact control for SMM control-protein annotation, profiling panel (AID 1112); details: Cy5-CALM1 binding fluorescence, higher = more signal;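 note: score merges spot fluorescence with signal to noise from triplicate slides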
[16] = probe aWnt5a binding to arrayed compounds – biochemical, biotinylated probe, 635/667 nm fluorescence, primary screen (AID 1113); details: small-molecule microarray, higher = more signal;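 note: score merges 667 nm fluorescence intensity with signal-to-noise per printed feature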
[17] = probe aShh binding to arrayed compounds – biochemical, biotinylated probe, 635/667 nm fluorescence, primary screen (AID 1114); details: small-molecule microarray, higher = more signal;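 note: probe is biotin-labelled aShh protein from a stem cell growth factor screen; measures binding of labelled protein to compounds printed on the slide; score merges feature fluorescence at 667 nm with signal-to-noise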
[18] = probe aNog binding to arrayed compounds – biochemical, biotinylated probe, 635/667 nm fluorescence, primary screen (AID 1115); details: small-molecule microarray, higher = more signal;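 note: probe is biotinylated aNog protein used at 0.15 µg/mL for 1 h at 4 C; z-score combines 667 nm fluorescence of each spot with its signal to noise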
[19] = target: Torsin-1A-interacting protein 1 (Homo sapiens) (UniProt Q5JTV8); assay: compound microarray binding of lysate hLAP1 – cell lysate, small-molecule microarray, COS7 lysate, 635/667 nm fluorescence, primary screen (AID 1116); details: 635 nm fluorescence, higher = more signal
[20] = target: Alpha-bungarotoxin (Bungarus multicinctus) (UniProt P60615); assay: compounds binding labelled alpha-BTX control protein – biochemical, small-molecule microarray, Alexa647 label, 635/667 nm fluorescence, artefact control for SMM control protein annotation, profiling panel (AID 1117); details: alpha-BTX-A647 binding fluorescence, higher = more signal
Chain of Alpha-bungarotoxin (Bungarus multicinctus) (P60615 whole entry, looked up): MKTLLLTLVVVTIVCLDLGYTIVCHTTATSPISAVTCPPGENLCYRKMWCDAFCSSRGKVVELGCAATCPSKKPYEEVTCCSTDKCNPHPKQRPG

Chain of Fibroblast growth factor 10 (Homo sapiens) (O15520 whole entry, looked up): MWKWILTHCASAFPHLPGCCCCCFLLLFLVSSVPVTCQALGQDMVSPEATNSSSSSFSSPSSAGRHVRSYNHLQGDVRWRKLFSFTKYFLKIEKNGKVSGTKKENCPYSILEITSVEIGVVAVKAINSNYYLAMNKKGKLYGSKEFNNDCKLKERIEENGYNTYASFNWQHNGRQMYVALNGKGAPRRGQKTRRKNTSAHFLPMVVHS
Chain of Follistatin-related protein 3 (Homo sapiens) (O95633 whole entry, looked up): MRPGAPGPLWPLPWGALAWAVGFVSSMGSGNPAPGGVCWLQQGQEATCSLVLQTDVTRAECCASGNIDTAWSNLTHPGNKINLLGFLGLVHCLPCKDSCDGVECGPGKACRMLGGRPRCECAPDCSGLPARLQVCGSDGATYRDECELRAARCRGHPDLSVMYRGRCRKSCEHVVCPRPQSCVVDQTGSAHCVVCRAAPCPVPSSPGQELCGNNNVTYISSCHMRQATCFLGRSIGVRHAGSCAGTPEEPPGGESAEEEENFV
Chain of Left-right determination factor 2 (Homo sapiens) (O00292 whole entry, looked up): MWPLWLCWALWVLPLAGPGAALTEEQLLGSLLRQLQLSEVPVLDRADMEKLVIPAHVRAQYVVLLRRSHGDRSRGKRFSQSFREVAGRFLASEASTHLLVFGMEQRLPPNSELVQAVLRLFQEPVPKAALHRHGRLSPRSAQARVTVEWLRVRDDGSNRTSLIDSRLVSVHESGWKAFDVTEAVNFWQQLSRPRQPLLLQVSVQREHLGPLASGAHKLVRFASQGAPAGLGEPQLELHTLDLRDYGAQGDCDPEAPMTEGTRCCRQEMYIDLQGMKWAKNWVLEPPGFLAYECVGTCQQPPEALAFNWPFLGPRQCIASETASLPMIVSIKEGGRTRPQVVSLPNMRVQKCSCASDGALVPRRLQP
Chain of Torsin-1A-interacting protein 1 (Homo sapiens) (Q5JTV8 whole entry, looked up): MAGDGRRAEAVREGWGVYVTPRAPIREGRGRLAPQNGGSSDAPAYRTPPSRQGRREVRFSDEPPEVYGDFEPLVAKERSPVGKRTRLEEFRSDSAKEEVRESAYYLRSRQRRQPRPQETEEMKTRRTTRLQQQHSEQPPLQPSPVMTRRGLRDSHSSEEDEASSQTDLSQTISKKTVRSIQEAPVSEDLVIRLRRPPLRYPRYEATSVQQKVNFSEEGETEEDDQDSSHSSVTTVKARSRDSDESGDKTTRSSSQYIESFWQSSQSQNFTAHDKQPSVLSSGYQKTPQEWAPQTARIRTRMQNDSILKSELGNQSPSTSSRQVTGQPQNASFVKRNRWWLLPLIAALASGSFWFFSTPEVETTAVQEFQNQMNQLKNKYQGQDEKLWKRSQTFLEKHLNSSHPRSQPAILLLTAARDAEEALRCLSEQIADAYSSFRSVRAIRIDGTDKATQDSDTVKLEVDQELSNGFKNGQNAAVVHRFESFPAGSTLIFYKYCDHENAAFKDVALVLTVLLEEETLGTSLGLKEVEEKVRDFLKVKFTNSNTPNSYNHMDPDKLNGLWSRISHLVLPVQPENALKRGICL
Chain of Dickkopf-related protein 1 (Homo sapiens) (O94907 whole entry, looked up): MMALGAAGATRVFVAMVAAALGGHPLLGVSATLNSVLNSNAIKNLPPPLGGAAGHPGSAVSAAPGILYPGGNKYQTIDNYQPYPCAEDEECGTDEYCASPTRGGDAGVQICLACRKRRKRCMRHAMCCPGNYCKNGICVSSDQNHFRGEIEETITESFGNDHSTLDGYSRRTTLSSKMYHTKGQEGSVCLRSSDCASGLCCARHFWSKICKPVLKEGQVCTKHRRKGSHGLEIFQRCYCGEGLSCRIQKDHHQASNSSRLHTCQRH
Chain of Epidermal growth factor receptor (Homo sapiens) (P00533 whole entry, looked up): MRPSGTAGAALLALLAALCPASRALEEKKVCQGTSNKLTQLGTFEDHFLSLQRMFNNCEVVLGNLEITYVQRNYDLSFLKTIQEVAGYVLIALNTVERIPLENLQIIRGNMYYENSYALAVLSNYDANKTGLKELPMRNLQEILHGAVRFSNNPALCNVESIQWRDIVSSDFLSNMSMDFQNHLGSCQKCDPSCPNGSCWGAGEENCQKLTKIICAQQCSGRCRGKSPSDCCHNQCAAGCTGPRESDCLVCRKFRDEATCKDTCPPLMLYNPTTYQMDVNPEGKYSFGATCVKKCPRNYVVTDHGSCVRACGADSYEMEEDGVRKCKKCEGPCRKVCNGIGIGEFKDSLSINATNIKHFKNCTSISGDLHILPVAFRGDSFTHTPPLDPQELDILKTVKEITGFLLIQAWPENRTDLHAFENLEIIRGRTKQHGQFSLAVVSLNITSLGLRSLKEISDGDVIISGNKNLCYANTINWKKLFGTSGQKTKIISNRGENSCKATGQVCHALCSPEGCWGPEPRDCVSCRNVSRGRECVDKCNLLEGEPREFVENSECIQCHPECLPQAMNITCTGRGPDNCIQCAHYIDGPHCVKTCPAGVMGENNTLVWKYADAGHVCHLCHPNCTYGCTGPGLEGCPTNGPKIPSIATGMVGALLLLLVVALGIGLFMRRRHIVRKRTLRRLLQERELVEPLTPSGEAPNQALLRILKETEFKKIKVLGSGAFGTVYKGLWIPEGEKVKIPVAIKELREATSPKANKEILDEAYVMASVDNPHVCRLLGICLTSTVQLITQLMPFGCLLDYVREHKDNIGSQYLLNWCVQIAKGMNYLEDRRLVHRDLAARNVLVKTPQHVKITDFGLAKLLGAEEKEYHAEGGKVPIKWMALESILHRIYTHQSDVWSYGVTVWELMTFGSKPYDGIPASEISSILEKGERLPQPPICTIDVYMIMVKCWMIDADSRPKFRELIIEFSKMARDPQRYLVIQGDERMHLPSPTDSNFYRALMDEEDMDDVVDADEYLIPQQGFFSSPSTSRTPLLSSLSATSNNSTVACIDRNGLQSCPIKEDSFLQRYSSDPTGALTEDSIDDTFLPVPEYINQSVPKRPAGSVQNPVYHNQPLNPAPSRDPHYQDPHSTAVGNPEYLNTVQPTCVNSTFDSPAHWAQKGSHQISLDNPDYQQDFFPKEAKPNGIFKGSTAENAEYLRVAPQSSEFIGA

Structure (SMILES)	composite z-score [1]	composite z-score [2]	composite z-score [3]	z-score [4]	composite z-score [5]	composite z-score [6]	composite z-score [7]	composite z-score [8]	composite z-score [9]	composite z-score [10]	composite z-score [11]	z-score [12]	composite z-score [13]	composite z-score [14]	composite z-score [15]	composite z-score [16]	composite z-score [17]	composite z-score [18]	composite z-score [19]	composite z-score [20]
C=C[C@@H](OC)[C@H](O)c1ccc(OCCO)cc1	1.43 and -0.202	0.644 and -0.649	0.75 and 0.283	-0.462 (inactive) and -2.83 (inactive)	-0.72 and -1.24	-0.586 and -1.15	-1.55 and -0.957	-0.782 and -0.109	-1.06 and -0.955	-0.294 and -1.79	-0.796 and -1.11	0.241 and -0.0944	-1.42 and -0.132	-1.29 and -0.831	-0.778 and -0.247	-0.298 and -0.242	-0.221 and -0.138	-0.501 and -0.393	0.91 and -0.0877	-0.7 and -0.37
C=CCN(C(=O)C(c1cccs1)N(C(=O)/C=C\C(=O)O)c1c(Cl)cccc1CO)C(C)(C)C (stereo not given)	1.25 and -0.0135	0.352 and 0.285	1.38 and 1.31	-0.321 (inactive) and -0.297 (inactive)	-2.54 and -1.41	-2.14 and -1.33	-2.12 and -2.63	-2.45 and -2.23	-3.69 and -3.04	-3.4 and -1.92	-1.05 and -0.821	-0.814 and -1.62	-4.4 and -3.37	-1.1 and -0.796	0.802 and 0.271	-0.304 and -0.202	-0.0769 and -0.138	-0.263 and -0.036	-1.05 and -1.62	-1.29 and -1.31
C=CCN(CCCC)C(=O)C(c1cccs1)N(C(=O)/C=C\C(=O)O)c1ccc(CCO)cc1 (stereo not given)	-0.292 and 0.315	0.219 and -0.11	0.864 and 1.06	0.243 (inactive) and -0.284 (inactive)	-1.34 and -1.59	-1.58 and -1.35	-1.11 and -2.45	-0.963 and -2.14	-1.99 and -4.28	-1.22 and -1.99	-0.541 and -0.68	-1.03 and 0.741	-2.24 and -2.46	-0.324 and -0.724	0.423 and 0.395	-0.13 and -0.262	-0.0904 and -0.276	-0.0621 and -0.0827	1.13 and -0.803	0.749 and -2.47
CC(CO)N1C(=O)[C@@H]2C3C(=O)OCCC=C[C@H]3OC23C=CCN(Cc2ccccc2)C(=O)[C@@H]13 (stereo not given in full)	1.15 and 0.52	-0.2 and -0.173	0.139 and 0.407	-0.379 (inactive) and -0.024 (inactive)	-0.602 and -0.115	-0.491 and -0.648	-0.91 and -1.81	-0.771 and -1.06	-1.02 and -0.657	1.24 and -0.563	0.0364 and -1.19	-1.12 and -0.667	-1.26 and -1.45	-0.792 and 0.0954	-0.803 and 0.748	-0.154 and -0.21	-0.291 and -0.154	0.211 and -0.246	1.29 and -0.62	-1.73 and -0.88
CCOC(=O)c1ccc(NC(=O)O[C@H]2[C@H](OC(=O)Nc3ccccc3)[C@H](OC(=O)Nc3ccccc3)[C@@H](OC)O[C@@H]2CO)cc1	1.45 and 1.74	0.968 and 0.673	0.873 and 0.902	-0.285 (inactive) and -0.997 (inactive)	1.27 and 0.968	1.31 and 1.33	0.591 and 0.218	1.39 and 1.38	0.531 and 0.259	0.888 and 0.327	1.2 and 1.34	-3.29 and -3.49	0.899 and 0.291	2 and 2.1	0.0672 and 0.407	0.0438 and -0.0417	0.113 and 0.337	0.576 and 0.978	1.74 and 1.88	1.86 and 2.87
C=CCN(Cc1ccccc1)C(=O)C1N(c2ccc(CCO)cc2)C(=O)C2C(C(=O)O)C3C=CC21O3 (stereo not given)	0.808 and 1.9	0.433 and -0.26	1.08 and 1.01	-0.426 (inactive) and -0.139 (inactive)	-1.98 and -2.13	-1.13 and -1	-1.69 and -2.44	-3.03 and -1.19	-2.7 and -3.74	-3.78 and -3.04	-0.864 and -3.61	0.677 and 0.514	-2.68 and -3.26	-0.279 and -1.04	0.428 and -0.184	-0.195 and -0.0792	0.149 and -0.0035	-0.152 and 0.784	-0.958 and -1.58	-1.48 and 0.899
O=c1n(-c2ccccc2)c(=O)n2n1CC[C@@H]1C(=NOC[C@@H](O)COCc3ccco3)[C@H]3O[C@H]3[C@@H](O)[C@@H]12	0.981 and 1.38	-0.418 and -0.503	-0.929 and -0.662	-1.51 (inactive) and 0.0711 (inactive)	0.526 and -0.556	0.605 and -0.449	0.634 and 0.518	0.973 and 0.426	1.24 and 0.48	0.467 and 0.442	0.334 and -1.78	0.273 and -3.95	0.549 and 0.474	-0.288 and -0.601	-1.31 and -0.958	-0.0659 and -0.0276	-0.367 and -0.0035	-0.261 and -0.0733	0.721 and 0.223	0.719 and 0.0807
C=CCN(Cc1ccccc1)C(=O)C1N(CCOCCO)C(=O)C2C(C(=O)O)C3C=CC21O3 (stereo not given)	0.824 and 1.03	0.0606 and -0.027	1 and 1.1	-1.11 (inactive) and -0.281 (inactive)	-1.09 and -0.997	-0.419 and -0.793	-2.36 and -1.85	-2.65 and -2.12	-2.78 and -2.98	-2.4 and -2.13	-0.445 and -0.308	0.0184 and -0.0316	-3 and -3.39	-0.711 and -0.795	0.473 and -0.0792	-0.228 and -0.208	-0.138 and -0.276	0.238 and -0.341	3.99 and -0.887	-2.86 and -1.73
COc1ccc(O[C@H]2C=C[C@@H](c3ccccc3)O[C@@H]2COC(=O)CCC(C)=NO[C@H](C)c2cn([C@H](CO)Cc3ccccc3)nn2)cc1	0.366 and 0.205	0.416 and -0.0879	-0.305 and -0.291	-0.643 (inactive) and -1.07 (inactive)	-0.0593 and 0.263	-0.018 and 0.173	0.188 and 0.353	0.73 and 0.397	1.12 and 1.39	0.164 and 0.485	-0.0009 and -0.0146	-1.99 and -2.59	0.195 and 0.439	-0.223 and -0.233	-0.232 and -0.239	-0.132 and 0.205	-0.0553 and -0.129	-0.0827 and 0.96	0.14 and 0.392	0.211 and 0.231
CC(CO)N1C(=O)[C@@H]2C3C(=O)OCCC=C[C@H]3OC23C=CCN(Cn2nnc4ccccc42)C(=O)[C@@H]13 (stereo not given in full)	1.07 and 1.47	-0.26 and -0.125	0.683 and 0.303	-0.0985 (inactive) and 0.148 (inactive)	-0.914 and 0.715	-1.38 and -0.212	-1.56 and -0.105	-1.68 and -0.219	-2.03 and -0.18	-0.785 and 0.234	-0.394 and 0.27	-1.03 and 0.0704	-0.985 and -0.403	-0.184 and -0.298	0.73 and -0.573	-0.25 and 0.0431	-0.474 and 0.0062	-0.0103 and -0.142	-0.393 and 0.0141	-0.652 and -0.332
